# Rows were chosen to be rich in hits. Some 2.6% of all compounds tested hit in one or more screens of this group.
# Cruzain noTriton: cruzain (T. cruzi) inhibition without detergent; AID 1476; P25779; 200,000 tested, 2.3% active; purified cruzain, Z-FR-AMC fluorescence, no detergent; Potency, µM, actives largely listed as inhibitors; further: nearly all actives have a fitted effect of over 40% in size
# Target sequence (P25779 123-467 limits assumed): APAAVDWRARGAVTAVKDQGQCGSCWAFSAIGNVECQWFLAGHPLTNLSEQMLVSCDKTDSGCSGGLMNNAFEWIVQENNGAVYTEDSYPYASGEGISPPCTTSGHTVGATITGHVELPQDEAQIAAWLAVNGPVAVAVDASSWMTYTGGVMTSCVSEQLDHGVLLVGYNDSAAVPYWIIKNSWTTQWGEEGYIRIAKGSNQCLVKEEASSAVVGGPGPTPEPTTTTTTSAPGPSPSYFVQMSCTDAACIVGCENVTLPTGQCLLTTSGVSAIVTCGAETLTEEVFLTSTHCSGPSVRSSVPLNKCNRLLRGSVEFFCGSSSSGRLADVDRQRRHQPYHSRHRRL
#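 Purified cruzain at 1.5 nM, pre-incubated 15 min with compound at room temperature in 100 mM sodium acetate pH 5.5, 5 mM DTT, 0.00005% Triton X-100. Reaction started with 2 uM Z-FR-AMC; AMC fluorescence increase over 60 s gives rate.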
# Cruzain inh Det: blocks cruzain activity in presence of Triton detergent; Potency, µM, hits mostly inhibitors; 200,000 tested, 0.43% active; purified cruzain, Z-FR-AMC fluorescence, 0.01% Triton; further: nearly all actives have a fitted effect of over 40% in size
#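 Detergent-containing arm of a paired screen for aggregation-based inhibition: 0.01% Triton X-100 present. Cruzain at 1.5 nM cleaved 2 uM Z-FR-AMC at pH 5.5 with 5 mM DTT; AMC fluorescence gain over 60 s measured activity.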
# A number is an active result; . = inactive; ? = inconclusive. The call rests on the fitted dose curve; in most records, active means well fitted curve in the direction sought with a large enough effect; inconclusive means small, poorly fitted or top-dose-only effect, or another doubt; inactive means no such curve, though single readings can be large; an effect the other way counts as inactive or inconclusive.
SMILES,Cruzain noTriton,Cruzain inh Det
Cc1ccc(C)c(CSc2c(C(C)C)cnc3c2c(=O)n(C)c(=O)n3C)c1,.,.
O=C(CCc1ccc(S(=O)(=O)N2CCCCC2)cc1)c1nnc(-c2ccccc2)o1,25µM,.
Cc1csc2nc(COC(=O)CNC(=O)c3ccccc3Cl)cc(=O)n12,20µM,25µM
CCOc1cc(CNC(=O)C2COc3ccccc3C2)cc(OCC)c1OCC (configuration not stated),.,.
COc1ccc(OC)c2sc(NC(=O)c3ccc(Br)s3)nc12,16µM,.
CCC1(c2ccc(F)cc2)NC(=O)N(CC(=O)Nc2ccc(-c3nc4ccc(C)cc4s3)cc2)C1=O (configuration not stated),13µM,.
c1cncc(-c2nnc(SCc3nc4ccccc4[nH]3)o2)c1,?,.
O=C(NCc1ccccc1Cl)c1ccc2c(c1)NC(=O)C(CS(=O)(=O)Cc1ccc(Cl)cc1)N2 (configuration not stated),?,.
COc1cc(NC(=O)CN2CCN(c3ccccc3F)CC2)c(C)cc1[N+](=O)[O-],25µM,.
CN1CCN(S(=O)(=O)c2cccc(C(=O)Nc3sc4c(c3-c3nc5ccccc5[nH]3)CCCC4)c2)CC1,15.8µM,.
O=C(COC(=O)c1ccc(-c2ccc([N+](=O)[O-])cc2)o1)NC(=O)NC1CCCCC1,?,.
Cc1cc(NC(=O)COC(=O)c2oc3c(ccc4ccccc43)c2C)no1,20µM,.
COc1ccc2cc(-c3nc4ccc(C(=O)O)cc4[nH]3)c(=O)oc2c1,.,.
CC1=C(C(=O)N2CCN(c3cccc(C)c3C)CC2)C2(CCCCC2)OC1=O,.,.
CCC1CCCCN1c1ccc([N+](=O)[O-])cc1/C=N/NC(=O)Cn1c2ccccc2c(=O)c2ccccc21 (configuration not stated),6.31µM,.
O=C(CCN1C(=O)c2ccccc2C1=O)Nc1ccc(-c2nc3ccccc3s2)cc1,25.1µM,.
CCN(CC)S(=O)(=O)c1ccc2c(c1)c(=O)c(C(=O)N1CCN(c3cc(Cl)ccc3C)CC1)cn2C,?,.
CCOc1ccc(Nc2sc(C(=O)c3ccc(F)cc3)c(N)c2S(=O)(=O)c2ccc(C)cc2)cc1,.,.
CCOc1ccccc1Nc1sc(C(=O)c2ccc(Cl)cc2)c(N)c1S(=O)(=O)c1ccccc1,3.16µM,.
N#Cc1cccc(NC(=O)c2ccc3c(c2)N(Cc2cccc(Cl)c2)C(=O)c2ccccc2S3(=O)=O)c1,6.3µM,.
Cc1cc(C)nc(SCC(=O)N/N=C\C(Br)=C\c2ccccc2)n1,.,.
COc1ccc(NC(=O)CSc2nnc(-c3nonc3NC(C)=O)n2C)cc1Cl,.,.
COc1ccc(OC)c(NC(=O)c2cc3c(n(-c4ccc(Cl)cc4)c2=O)CC(C)(C)CC3=O)c1,.,.
Cc1ccc(NS(=O)(=O)c2ccc(NC(=O)N3CCCC3)cc2)cc1C,.,.
O=C(c1cccc([N+](=O)[O-])c1)N1CCN(c2ccc(Cl)cc2)CC1,.,.
SMILES,Cruzain noTriton,Cruzain inh Det
O=C1NCCN(Cc2ccc(F)cc2)C1=O,.,.
CCOC(=O)c1c(-c2ccccc2)oc2ccc(NS(=O)(=O)c3ccc(C)cc3C)cc12,16µM,.
CCOCCCNC(=S)NCCNc1nc2ccc(C)cc2cc1C#N,.,.
Cc1c(Cc2ccccc2)sc(/N=C/c2ccc3ccccc3c2)c1C(N)=O,6.31µM,.
Cc1sc2ncnc(SCC(=O)c3cccs3)c2c1C,?,.
COC(=O)N[C@@H](c1ccc(Br)cc1)C(C(=O)OC)C(=O)OC,.,.
CCOc1ccc(CCNC(=O)C2CCN(c3nnc(-n4cccc4)s3)CC2)cc1,16µM,.
Cc1ccc(OCCn2cc(C(=O)C3CCCCC3)c3ccccc32)cc1,.,.
CSCCC(NC(=O)c1ccc([N+](=O)[O-])cc1Cl)C(=O)OCC(=O)N(C)C (configuration not stated),.,.
C=Cc1ccc(Cn2c(=O)n(-c3ccc(C)cc3)c(=O)c3c2c2cc(OC)ccc2n3C)cc1,.,.
O=C(NCc1ccccc1Cl)c1cc2cccc3c2n1CCS3,?,.
Cc1c(Cl)cccc1-c1ccc(C(=O)Nc2ccc(F)cc2)o1,.,.
COC(=O)c1cc(OC)c(OC)cc1NC(=O)CN1C(=O)c2ccccc2C1=O,?,.
O=C(O)c1nc(-c2ccccc2)n(-c2ccc(Cl)cc2)n1,.,.
CS(=O)(=O)C1=NSC2=NC(=O)/C(=C\c3ccc(-c4ccccc4)o3)C(=N)N21,.,.
CC(C)(CO)[C@H](O)C(=O)NCCCO,.,.
COc1cc2oc(=O)c(CC(=O)NCc3ccc(OC)c(OC)c3)c(C)c2cc1Cl,.,.
CCOc1ccc2c(c1)nc(SCC(=O)c1cccs1)n2C,.,.
C=CCN1C(=O)/C(=C\c2ccc(Cl)cc2)N=C1SCC(=O)NC1CCCCC1,10µM,.
COc1ccccc1NC(=S)NC(=O)c1ccc(-c2ccc(Cl)cc2)o1,?,.
